Activity calls are given as the source filed them.
Assay: basal S. cerevisiae growth modulation, no modifier, primary screen, OD600, strain BY4716, 24 h, basal condition (AID 1173)
Details: OD600, 24 h, higher = more signal, called active from +8 up or from −8 down

z-score, inactive:
CCOC(=O)C1=C[C@@H](C(C)C)N(S(=O)(=O)c2ccc(C)cc2)[C@H]1c1ccc(C(F)(F)F)cc1 2.42
COCCCNC(=O)[C@@]1(Sc2ccc(C)cc2)CC(=O)N(C2Cc3ccccc3C2)[C@@H]1c1ccc(CO)cc1 -0.153
C[N+](C)(C)CCCC[C@@H]1NC(=O)[C@@H]2C[C@H](C(=O)NCCCCCCN)[C@H](c3cccc(OCCO)c3)N2C1=O -0.22
C=CCC(OC(C)=O)[C@@H]1[C@@H](N(Cc2ccc(-c3ccccc3)cc2)C(=O)c2ccc(-c3ccccc3)cc2)c2cc(OCCCO)ccc2N1C(=O)c1ccc2ccccc2c1 (stereo partly drawn) 0.416
CC1CC/C=C\[C@H]2OC34C=CCN(C(C)C)C(=O)[C@H]3N(CCO)C(=O)[C@@H]4C2C(=O)O1 (stereo partly drawn) 0.486
CCCNC(=O)[C@@H]1c2ccccc2C(=O)N(Cc2ccc(OC(F)(F)F)cc2)[C@H]1c1ccc(CO)cc1 0.0357
CC(C)NC(=O)[C@@]1(C)c2ccccc2C(=O)N(Cc2ccc(OC(F)(F)F)cc2)[C@H]1c1ccc(CO)cc1 0.154
COc1ccc(CCNC(=O)[C@@]2(Cc3ccccc3I)c3ccccc3C(=O)N(C3CCCCC3)[C@H]2c2ccc(CO)cc2)cc1 -0.447
